Screening data as filed in PubChem BioAssay.
TRPV1 PAM: enhances activation of the human vanilloid receptor TRPV1; Q8NER1; TRPV1-expressing cells, Fluo-8 calcium influx, capsaicin EC20 potentiation; potentiation, % at 8.33 µM; 0.02% of 320,000 active; AID 540277; in the data active means potentiation above about 80%; inconclusive means between about 30% and that limit; further: 0% is about no effect
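Cells expressing TRPV1 were dye-loaded with Fluo-8 and read kinetically: 10 s baseline, 3 min after compound (agonist portion), then 2 min after EC20 capsaicin (allosteric enhancer portion). Calcium-bound dye fluorescence at 480/520 nm.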
KCNH2 3.1 inh: inhibitors of human KCNH2 3.1 potassium channel isoform. U2OS KCNH2 3.1, thallium flux FluxOr; active compounds read low. 0.95% of 340,000 active. activity change, % (tested at about 1.8 µM). AID 720553;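 active means maximum activity change below -70%; inconclusive means maximum activity change from -70% to -50%; inactive means maximum activity change above -50%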;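 further: thallium influx rate constant from kinetic fluorescence after stimulation buffer; on the % scale 0 is the no-effect control and ±100 the full control effect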
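Virally transduced U2OS (3.1 isoform, 4 h infection in dark at RT) → overnight 37 C → FluxOr + Red40 in HBSS/HEPES, 45 min → stimulation buffer, 2 min kinetic read → rate constant vs DMSO controls.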
p53 reactivation: restores transcriptional activity of mutant p53; H1299 p53-A138V BP100-luciferase reporter, luminescence, 24 h; 0.063% of 320,000 active; AID 504706; Potency, µM (doses to about 92.2 µM), without a hit: at the highest dose activity change, positive = activation, actives largely listed as activators; active means well fitted activation curve with a large enough effect; inconclusive means small, poorly fitted or top-dose-only effect; inactive means no such curve, though single readings can be large or run the other way; further: potency means the concentration at half of the fitted maximal effect; % of control where 0% means no effect; nearly all actives have a fitted effect of over 45% in size
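p53-null H1299 cells stably carrying temperature-sensitive p53-A138V and a BP100-luciferase reporter were pinned with compounds (4-point, 1:5 series) and held 24 hrs at 37 deg C. Luminescence was read 10 min after detection reagent.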
hERG WT inh: KCNH2 (human, wildtype) channel inhibition. U2OS, BacMam KCNH2, thallium flux FluxOr; active compounds read low. activity change, % at 1.84 µM. Q12809. 0.37% of 340,000 active;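 active means maximum activity change below -70%; inconclusive means maximum activity change between -70% and -50%; inactive means maximum activity change above -50%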; further: on the % scale 0 is the no-effect control and ±100 the full control effect
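U2OS cells transduced with wild-type KCNH2 virus are loaded with FluxOr dye for 45 min, and thallium flux is measured in kinetic reads before and after stimulation buffer. Rate constants are normalized to DMSO controls.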
ClpP mod: qHTS Assay for Activators of ClpP | purified B. subtilis ClpP, FRET peptide cleavage, 20 min | Potency, µM (series often up to 57.5 µM), for the others: at the highest dose activity change, negative = active | 1.9% of 340,000 active; active means well fitted falling curve with a large enough effect; inconclusive means small, poorly fitted or top-dose-only effect; inactive means no such curve, though single readings can be large or run the other way; further: potency means the concentration at half of the fitted maximal effect; the source files actives as falling curves though it sought activators and does not explain the sign; nearly all actives have a fitted effect of over 65% in size
Target sequence (P80244 whole entry, looked up): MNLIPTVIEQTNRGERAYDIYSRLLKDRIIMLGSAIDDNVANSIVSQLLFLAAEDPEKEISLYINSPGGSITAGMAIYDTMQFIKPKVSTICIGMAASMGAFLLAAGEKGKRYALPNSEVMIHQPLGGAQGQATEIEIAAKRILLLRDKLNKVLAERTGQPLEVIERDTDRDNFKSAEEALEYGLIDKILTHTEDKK
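FRET quenching reversal measured ClpP activation: 10 microg/mL B. subtilis ClpP at pH 8 with the FRET-FV decapeptide, read at 430 nm after 320 nm excitation. The 20-min minus 0-min signal was scaled between DMSO/no-enzyme wells and ADEP (5.8 microM final).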
TRPV1 ag: human TRPV1 agonism | Q8NER1 | TRPV1-expressing cells, Fluo-8 calcium influx, agonist mode | activation, % at 8.33 µM | 0.19% of 320,000 active | AID 540275; in the data active means activation above about 80%; inconclusive means between about 30% and that limit; further: 0% is about no effect
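TRPV1-expressing cells were cultured overnight at 35.5C and loaded with Fluo-8 calcium dye for 40 to 90 min at room temperature. After a 10 s baseline, compound was added and calcium influx was read kinetically for 3 min (ex 480/em 520 nm).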
Numbers without * were called inactive; ? = inconclusive; . = no result given. Shown are actives, neighbours in structure and some others; about 2.6% of the full set was active somewhere.

SMILES | TRPV1 PAM | KCNH2 3.1 inh | p53 reactivation | hERG WT inh | ClpP mod | TRPV1 ag
Cc1ccccc1NC(=O)c1ccccc1OCC(=O)Nc1ccc(Br)cc1 | . | . | . | . | -9% | .
COc1ccc(Cn2cccc(NC(=O)Nc3cccc(C#N)c3)c2=O)cc1 | -18 | -6 | 2% | -2 | ? | 6
CCCCOC(=O)Nc1nnc(-c2ccccc2OC)s1 | -8 | 8 | 1% | 2 | ? | 6
CC1=C(c2ccc(C)cc2)S(=O)(=O)N(Cc2ccc(C(=O)Nc3ccccc3C)cc2)C1=O | . | . | . | . | -3% | .
O=C(CN1CCCCCC1)Nc1cc([N+](=O)[O-])ccc1Cl | 1 | 9 | 1% | 4 | . | 1
O=[N+]([O-])c1ccc(O)c(/C=N/Nc2nc3ccccc3[nH]2)c1 | -5 | 2 | 25µM* | 3 | -1% | -1
Cc1cc(C)cc(C(=O)C[n+]2cccc(Br)c2)c1 | . | . | . | . | -1% | .
O=C(NCc1ccccc1)c1ccc(-c2ccc(F)cc2)o1 | -10 | -3 | 8% | -260* | 28µM* | ?
CCOc1ccc(S(=O)(=O)NCCC(=O)N2CCN(C(C)=O)CC2)cc1 | . | 8 | . | -21 | 0% | .
O=S(=O)(Nc1nc2ccccc2nc1Nc1cccc(S(=O)(=O)N2CCCCC2)c1)c1ccccc1 | -8 | -1 | -5% | 18 | 25µM* | 1
COc1cc([N+](=O)[O-])ccc1NC(=O)NCC1CCN(Cc2ccc(Cl)cc2)CC1 | -32 | -102* | 0% | -107* | -1% | ?
O=C(NCC1CCN(Cc2cccc(F)c2)CC1)c1cc2ccc3cccnc3c2[nH]1 | . | . | . | . | 2% | .
CC(=O)Nc1ccc(-c2ccc(NC(C)=O)cc2)cc1 | -2 | -5 | 8% | 2 | . | 0
CCOC(=O)N1CCN(C(=O)c2ccc3c(c2)sc2nc(-c4ccccc4)cn23)CC1 | -1 | 0 | ? | -4 | -10% | 3
CCCCCCSc1nnc2c(n1)OC(C)Nc1ccc(Br)cc1-2 (stereo not drawn) | . | . | . | . | -1% | .
CCOC(=O)c1c(NC(=O)c2ccccc2C)sc2c1CCCC2 | . | . | . | . | 32µM* | .
Cc1ccc([C@@H]2C[C@H]3[C@@H](CN2S(=O)(=O)c2ccc(Cl)cc2)C(=O)C[C@@H](c2ccc(C)cc2)N3S(=O)(=O)c2ccc(Cl)cc2)cc1 | . | 4 | . | -10 | 0% | .
COc1ccc(N(C)S(=O)(=O)c2cccc(C(=O)Nc3nc4ccccc4[nH]3)c2)cc1 | -6 | -7 | -4% | -1 | 28µM* | 5
COc1ccc(CC(=O)OCC(=O)NCc2ccco2)cc1 | 10 | -50 | -2% | 2 | . | -2
Cc1ccc(/C=C/c2nnc(-c3ccccc3)o2)cc1 | -20 | -3 | 17% | 22 | 32µM* | ?
Cc1cc(C)cc(NC(=O)c2cc(S(=O)(=O)N3CCCC3)cn2C)c1 | 1 | -107* | . | 11 | 9% | -2
CCOC(=O)N1CCC(NC(=O)c2ccc3c(c2)N(Cc2cc(C)ccc2C)C(=O)c2ccccc2S3=O)CC1 (stereo not drawn) | . | . | . | . | 1% | .
O=C1CCN(CCc2ccccc2)CCN1[C@H](CSc1ccccc1)c1ccccc1 | -2 | -101* | 18% | -134* | 0% | 23
COc1ccccc1CNC(=O)CSc1nc(-c2ccc(OC)c(OC)c2)cc(C(F)(F)F)n1 | . | . | . | . | 28µM* | .
Cc1cc(N2CCN(C(C(=O)NC3CCCC3)c3ccc(F)cc3)CC2)c2ccccc2n1 (stereo not drawn) | . | . | . | . | -4% | .
SMILES | TRPV1 PAM | KCNH2 3.1 inh | p53 reactivation | hERG WT inh | ClpP mod | TRPV1 ag
CCOc1ccc(OCc2ccc(C(=O)N/N=C(\C)c3ccccn3)cc2)cc1 | 1 | -12 | ? | -72* | . | 6
CCOC(=O)N/N=C1\CCc2ccccc21 | 0 | -5 | ? | -2 | 32µM* | 1
O=c1[nH]c2ccccc2cc1-c1noc(-c2cccnc2)n1 | 10 | -1 | 21% | -4 | 32µM* | -2
Cc1cc(C)cc(C(=O)N(CCc2ccccc2)C2CC3CCC(C2)N3C)c1 (stereo not drawn) | -8 | -88* | -14% | -8 | . | 3
O=C(CN1C(=O)c2ccccc2S1(=O)=O)Nc1cc(S(=O)(=O)N2CCOCC2)ccc1N1CCOCC1 | . | . | . | . | -4% | .
CCN(CC)c1ccc(CNc2nc3ccccc3n2CCN2CCOCC2)cc1 | -7 | -77* | -7% | 23 | . | 10
O=C(CN1CCC(C(O)(c2ccccc2)c2ccccc2)CC1)Nc1ccccc1 | ? | -80* | -6% | 9 | -1% | 3
CCOC(=O)c1ccc(NC(=O)C2CCCN(c3ncnc4onc(C)c34)C2)cc1 (stereo not drawn) | . | . | . | . | 0% | .
CCNC(=O)c1cc2c(=O)n3cccc(C)c3nc2n(CCc2ccccc2)c1=N | 0 | -4 | 11% | -3 | ? | -5
O=C(C1CCCN1S(=O)(=O)c1cccc2nsnc12)N1CCN(c2ccc(F)cc2)CC1 (stereo not drawn) | -11 | -74* | 3% | 36 | -5% | 0
O=C(CNc1cccc(C(F)(F)F)c1)N/N=C/C1CCCCC1 | -30 | -21 | -1% | -3 | 1% | 97*
Cc1ccc2nc(-c3ccc(NC(=O)Cc4cccs4)cc3)[nH]c2c1 | -46 | 3 | 3% | -3 | ? | 1
CCOc1ccc(S(=O)(=O)N(CC(=O)NCCSCc2ccccc2)c2ccccc2)cc1 | . | . | . | . | 2% | .
Cc1cc(NC(=O)CSCC(=O)N(C)Cc2ccc(F)cc2)no1 | 1 | 0 | 21% | -9 | 0% | 4
Cc1ccc(/C=N/Nc2nc(N3CCCCC3)nc(N3CCCCC3)n2)o1 | 2 | 5 | 1% | -3 | . | 85*
CC1CCCCC1NC(=O)CN1CCN(S(=O)(=O)c2ccc(Br)s2)CC1 (stereo not drawn) | 4 | -16 | -5% | 5 | 14µM* | 11
CN(C)CCCNC(=O)/C(=C\C=C\c1ccccc1)NC(=O)c1ccc([N+](=O)[O-])cc1 | 2 | -99* | 1% | -72* | . | 1
COc1ccc(NC(=O)C2CCN(c3nc4ccccc4[nH]3)CC2)cc1OC | . | . | . | . | -1% | .
CN1CCc2c(sc3c2C(=O)NC(c2cn(Cc4ccccc4)c4ccccc24)N3)C1 (stereo not drawn) | 14 | -5 | -11% | 1 | 16µM* | 0
